Screens deposited in PubChem by National Center for Advancing Translational Sciences (NCATS).
FLuc modulator = firefly luciferase modulation, counter-screen for miR-21 project; P08659; purified FLuc, Km substrates, luminescence inhibition; Potency, µM (titrated, usually from 57.5 µM), without a hit: top-dose activity change, negative = inhibition, actives largely listed as inhibitors; hit rate 6.9% among 360,000;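 also: plate controls were vehicle for no effect and reference inhibitor for full effect; nearly all actives have a fitted effect of over 55% in size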
Target sequence (P08659 whole entry, looked up): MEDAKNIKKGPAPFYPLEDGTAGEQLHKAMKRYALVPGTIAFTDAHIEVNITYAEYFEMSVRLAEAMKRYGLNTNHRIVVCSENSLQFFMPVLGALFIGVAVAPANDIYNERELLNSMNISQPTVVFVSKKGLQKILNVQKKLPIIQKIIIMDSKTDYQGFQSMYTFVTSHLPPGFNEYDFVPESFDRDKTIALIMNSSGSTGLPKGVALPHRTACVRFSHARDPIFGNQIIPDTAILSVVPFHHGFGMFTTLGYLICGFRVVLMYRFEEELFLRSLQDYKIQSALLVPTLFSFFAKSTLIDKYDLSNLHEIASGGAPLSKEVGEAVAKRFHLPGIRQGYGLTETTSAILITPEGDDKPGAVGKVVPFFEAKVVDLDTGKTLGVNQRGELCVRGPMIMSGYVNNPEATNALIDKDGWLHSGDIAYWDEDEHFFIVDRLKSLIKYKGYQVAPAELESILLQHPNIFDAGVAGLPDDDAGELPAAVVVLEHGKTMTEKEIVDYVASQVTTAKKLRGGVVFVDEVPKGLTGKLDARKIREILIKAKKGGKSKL
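Biochemical qHTS of compounds, final roughly 60 µM downward over six points, against 10 nM purified firefly luciferase using Km concentrations of substrates (10 uM D-luciferin, 10 uM ATP) in Tris acetate pH 7.5 buffer; luminescence output.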
ELG1 DNA repair = inhibitors of ELG1-dependent DNA repair in HEK293T cells | AID 504467 | hit rate 2.3% among 330,000 | HEK293T ELG1-luciferase reporter, luminescence, 16 h; DNA damage induced by 5-fluorouridine | Potency, µM (titrated, usually from 46.1 µM), without a hit: at the highest dose activity change, negative = inhibition, usual class: inhibitors; also: % is scaled to controls: 0 for no effect and ±100 for the full control effect; nearly all actives have a fitted effect of over 55% in size
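HEK293T cells expressing luciferase-tagged ELG1 (2,000/well) received 5-Fluorouridine plus compound or DMSO for 16 hr at 37 °C. Luciferase was read by ONE-Glo luminescence after 30 min at room temperature.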
ELG1 genotox = induces genotoxicity in HEK293T cells with luciferase-tagged ELG1. HEK293T ELG1-luciferase reporter, luminescence, 16 h. Potency, µM (titrated, usually from 46 µM), for the others: at the highest dose activity change, positive = activation, actives largely listed as activators. hit rate 1.3% among 330,000. AID 504466; also: % of control where 0% means no effect; nearly all actives have a fitted effect of over 60% in size
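HEK293T cells expressing luciferase-tagged ELG1 were treated with compound or DMSO for 16 hr at 37°C. Luciferase activity was then read after 30 min with ONE-Glo at room temperature; rising signal flags genetic stress.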
SMN2 splice enh = enhancers of SMN2 splice variant expression. HEK293 SMN2-luciferase splicing reporter, luminescence, 30-36 h. Potency, µM (titrated, usually from 46.1 µM), for the others: at the highest dose activity change, positive = activation, usual class: activators. hit rate 2.8% among 210,000; also: % of control where 0% means no effect; nearly all actives have a fitted effect of over 55% in size
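HEK293 cells carry an SMN2 minigene-luciferase reporter in which exon 7 inclusion puts luciferase in frame. Cells were seeded at 2000 cells/well, attached for 10-12 hours, then exposed to compounds for 30-36 hours at 37C before ONE-Glo luminescence.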
NPC1 prom act = activates the NPC1 promoter | Huh7 NPC1 promoter luciferase reporter, 24 h | AID 485313 | hit rate 2.4% among 320,000 | Potency, µM (series often up to 9.22 µM), without a hit: at the top dose activation, usual class: activators; also: % of control where 0% means no effect; nearly all actives have a fitted effect of over 60% in size
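Stably transfected Huh7 (NPC1 promoter→luciferase), 1500 cells/well in Opti-MEM + 10% FBS, 2 h settle, then compound 24 h at 37 °C. Luminescence after 10 min with Amplite reagent.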
Rab9 prom act = activates the Rab9 promoter. Huh7 Rab9 promoter-luciferase reporter, luminescence, 24 h. Potency, µM (highest dose often 9.22 µM), for inactives: at the top dose activation, negative = inhibition, most hits filed as activators. hit rate 2.8% among 320,000; also: % of control where 0% means no effect; nearly all actives have a fitted effect of over 60% in size
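Using Huh7 cells stably transfected with Rab9 promoter–luciferase, compounds were incubated 24 h at 37 °C, 5% CO2; luciferase luminescence was read 10 min after reagent addition.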
Active calls of the source: *; ? = inconclusive; · = no result shown. This is a sample that favours compounds with a hit; in the whole collection about 9.2% have one here. Calls follow the shape of the dose curve; as a rule, active = well fitted curve in the direction sought with a large enough effect; inconclusive = small, poorly fitted or top-dose-only effect, or another doubt; inactive = no such curve, though single readings can be large; an effect the other way counts as inactive or inconclusive. Potency is read from the fitted curve at half-maximal effect.

SMILES	FLuc modulator	ELG1 DNA repair	ELG1 genotox	SMN2 splice enh	NPC1 prom act	Rab9 prom act
CCCCn1c(N)c(N(C)C(=O)c2ccc(-n3cccn3)cc2)c(=O)[nH]c1=O	1.4%	20.2%	3.5%	·	-2.8%	-2.2%
CCN(CC)S(=O)(=O)c1ccc(N2CCOCC2)c(NC(=O)COc2ccccc2C#N)c1	-4.3%	9.2µM*	-10.7%	5.4%	-0.1%	22.4%
CCn1cc(C(=O)NCc2ccc(C)cc2)c(=O)c2cc(S(=O)(=O)N(C)C3CCCCC3)ccc21	0.0%	·	·	-23.6%	·	·
CCOC(=O)c1ccc(NC(=O)C2C3CCCCC32)cc1 (stereo not given)	15.1µM*	?	22.8%	·	?	?
CCn1c(C)c(C)c2cc(C(=O)NCc3cccc(C)c3)ccc21	-4.1%	·	·	·	·	·
Cc1cccc(-n2ncc3c(NCc4cccnc4)ncnc32)c1	8.49µM*	?	?	·	3.98µM*	2.51µM*
Cn1c(/C=C/c2cccc([N+](=O)[O-])c2)nc2ccccc2c1=O	-1.8%	-3.1%	4.1%	-20.0%	-3.1%	1.0%
O=C(/C(C=Nc1cc2c(oc1=O)CCCC2=O)=C(\O)c1ccccc1)c1ccccc1	0.2%	?	13.1%	-3.8%	-6.1%	-9.8%
Cc1ccc(-n2ncc(C(=O)NCCCN3CCCCC3)c2C2CCN(C(=O)OC(C)(C)C)CC2)c(C)c1	6.2%	·	·	·	·	·
C[C@H](NC(=O)OC(C)(C)C)C(=O)N/N=C/c1ccc2nccnc2c1	-12.7%	-2.0%	-1.2%	·	-4.4%	-8.2%
O=C(COc1ccc(F)cc1)Nc1ccccc1C(=O)OCc1cc(=O)n2nc(C3CC3)sc2n1	4.1%	·	·	·	·	·
Cc1ccc2c(CC(=O)N3CCc4ccccc43)coc2c1	4.26µM*	?	?	14.1µM*	3.55µM*	3.98µM*
CCOC(=O)NC1(C(F)(F)F)NC(=O)N(c2ccc(C)c(C)c2)C1=O (stereo not given)	0.0%	·	·	-6.2%	·	·
COc1cccc(C(=O)Nc2ccc3nc4n(c(=O)c3c2)CCCC4)c1	16.9µM*	?	-0.2%	·	25.6%	?
CCOC(=O)CSc1nc2ccsc2c(=O)[nH]1	-11.1%	9.9%	2.5%	·	0.8%	1.6%
COc1cccc(NC(=O)c2cc3ccccc3cc2OC)c1	9.53µM*	?	?	·	2.1%	12.7%
CCn1c(SCC(=O)Nc2ccc(C(C)=O)cc2)nc2nc3c(cc2c1=O)CCCC3	?	?	?	-75.6%	12.1%	20.6%
CSCCC(NC(=O)c1ccco1)C(=O)N(C)CC(=O)Nc1ccccc1Br (stereo not given)	-3.4%	11.8%	0.6%	·	1.5%	-5.1%
CCOc1ccccc1OCCCC(=O)ON=C(N)c1ccccc1	-3.2%	7.1%	1.0%	·	1.4%	1.1%
Cc1ccc(/C=N/NC(=O)c2cc(-c3ccc(C)o3)[nH]n2)cc1	?	?	-2.1%	·	-1.3%	0.4%
CC(=O)Oc1ccc2c(=O)c(-c3nc4ccccc4s3)coc2c1	1.07µM*	?	?	12.6µM*	1.26µM*	1.26µM*
CCOC(=O)c1cc(CC)sc1NC(=O)c1cccc(N2C(=O)CCC2=O)c1	-9.1%	18.4µM*	-3.0%	-3.7%	0.2%	-2.2%
CC(=O)c1ccc(NC(=O)c2cccs2)cc1	15.1µM*	?	16.4µM*	10µM*	2.82µM*	2.24µM*
COc1cc(/C=C/c2ccccc2)oc(=O)c1	·	·	·	8.91µM*	·	·
Cc1ccc(NC(=O)c2cccc(NC3=NC4CS(=O)(=O)CC4S3)c2)cc1C (stereo not given)	13.5µM*	?	4.4%	·	1.3%	-4.1%
SMILES	FLuc modulator	ELG1 DNA repair	ELG1 genotox	SMN2 splice enh	NPC1 prom act	Rab9 prom act
CCOc1ccc(-c2cc(C(=O)N3CCN(C)CC3)c3ccccc3n2)cc1	0.601µM*	?	?	11.2µM*	2.82µM*	2.51µM*
CCN(C(=O)COC(=O)CNC(=O)c1ccc(Cl)cc1Cl)c1c(N)n(Cc2ccccc2)c(=O)[nH]c1=O	·	2.6%	1.0%	·	·	·
Cc1cccn2c(=O)c(C(=O)N3CCN(c4ccccc4F)CC3)cnc12	3.8%	·	·	·	·	·
CN(C)c1ccc(-c2nc3ccccc3c(=O)[nH]2)cc1	0.601µM*	?	0.82µM*	·	0.355µM*	0.251µM*
COC(=O)c1cc(=O)nc2sc3cc(OC)ccc3n12	0.2%	2.4%	5.7%	-0.2%	-2.4%	-3.2%
CCN(CC)CCC(=O)Nc1cccc2c1C(=O)c1ccccc1C2=O	-8.5%	?	-4.8%	·	-12.7%	-17.5%
Cc1ccc(C(=O)N/N=C/c2ccc(-c3cccc(C(F)(F)F)c3)o2)cn1	-2.1%	?	0.7%	·	-33.8%	-17.1%
CN(C)S(=O)(=O)c1cccc(C(=O)OCC(=O)Nc2sccc2C(N)=O)c1	2.5%	18.4µM*	-17.0%	·	-3.8%	5.2%
CCOC(=O)c1nc(N/N=C/c2ccccc2)sc1Br	7.57µM*	24.0%	1.5%	·	20.6%	20.1%
COc1cc(C2C(C(=O)Nc3ccccc3C)=C(C)Nc3nc(SCc4cc(C)ccc4C)nn32)ccc1O (stereo not given)	-2.2%	·	·	·	·	·
O=C(NCCN1C(=O)C2C3C=CC(C3)C2C1=O)Nc1ccccc1 (stereo not given)	-6.5%	?	11.5%	-12.5%	2.7%	1.5%
O=C(c1cc(C(F)(F)F)cc(C(F)(F)F)c1)N1CCC[C@@]2(CCN(c3ccncc3)C2)C1	·	·	·	-13.9%	·	·
CCn1c(SCc2ccccc2Cl)nc2ccccc21	12µM*	?	14.0%	?	27.4%	19.8%
N#C/C(=C/c1cccs1)c1nc2ccccc2[nH]1	?	?	?	?	?	2.82µM*
COc1cc(NC(=O)c2cc(OC)c(OC)c(OC)c2)ccc1NC(=O)c1cccs1	0.3%	?	-11.6%	·	-11.6%	-4.6%
C/C(=N\NC(=O)C(N)=O)c1ccc(NC(=O)c2cccs2)cc1	?	?	?	?	26.9%	?
COc1cc(-c2cc(=O)c3c(O)cc(O)cc3o2)ccc1O	15.1µM*	?	?	·	28.7%	21.6%
O=[N+]([O-])c1ccc(/C=N/Nc2ccc3ccccc3c2)o1	10.7µM*	?	13.4%	9.4%	?	?
CCS(=O)(=O)N1CC(=O)N(c2cccc(C)c2C)C(C)(C(=O)NC2CCCCCC2)C1 (stereo not given)	-1.7%	·	·	·	·	·
CCc1ccccc1-n1c(SCC(=O)Nc2ccc3c(c2)OCCO3)nc2[nH]ncc2c1=O	16.9µM*	?	?	-15.7%	0.5%	5.2%
C#CCN(C)CCCOc1ccc(Cl)cc1Cl	13.5µM*	?	15.7%	14.7%	?	?
